# Data reported in paper PMC7862700, “An all-to-all approach to the identification of sequence-specific readers for epigenetic DNA modifications on cytosine”.
# How the values were obtained:
# Assay in all cases: DAPPL (digital affinity profiling via proximity ligation, sequencing); 10 mM Tris-HCl pH 7.5, 50 mM NaCl, 1 mM DTT, 4% glycerol, room temperature, 30 min; GST-TFs on glutathione beads, 16-mer random dsDNA library, 0.1% formaldehyde crosslink after washing; high values mean tight binding
# FLI1 = target: T1, FLI1 (Homo sapiens, UniProt Q01543 1-452); details: protein: recombinant; tags: N-terminal GST; dsDNA, one strand shown
# T1 sequence: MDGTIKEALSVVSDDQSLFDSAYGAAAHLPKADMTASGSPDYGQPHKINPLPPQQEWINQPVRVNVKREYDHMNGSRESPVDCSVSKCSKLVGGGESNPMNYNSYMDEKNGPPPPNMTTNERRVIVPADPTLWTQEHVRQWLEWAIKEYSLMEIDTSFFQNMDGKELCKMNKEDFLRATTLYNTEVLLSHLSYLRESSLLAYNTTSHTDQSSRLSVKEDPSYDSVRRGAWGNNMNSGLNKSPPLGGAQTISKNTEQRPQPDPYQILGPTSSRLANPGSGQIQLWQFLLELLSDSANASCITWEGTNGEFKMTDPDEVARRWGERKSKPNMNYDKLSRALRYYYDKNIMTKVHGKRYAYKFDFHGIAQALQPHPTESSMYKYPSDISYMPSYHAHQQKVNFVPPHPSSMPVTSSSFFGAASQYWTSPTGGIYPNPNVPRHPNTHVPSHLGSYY
# Method in brief: (§1)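 Each value of binding signal is a hexamer's read frequency for a factor divided by the same hexamer's frequency in the tag-only sample. Barcoded, bead-captured GST fusions of human transcription factors made in yeast were pooled with that sample and incubated with 200 nmole of a random double-stranded 16-mer DNA library in Tris/NaCl/DTT/glycerol buffer at room temperature for 30 min. Washing, 0.1% formaldehyde crosslinking, proximity ligation, PCR and Illumina NextSeq500 sequencing followed.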
# ELK1 = target: T2, ELK1 (Homo sapiens, UniProt P19419 1-428); details: protein: recombinant; tags: N-terminal GST; dsDNA, one strand shown
# T2 sequence: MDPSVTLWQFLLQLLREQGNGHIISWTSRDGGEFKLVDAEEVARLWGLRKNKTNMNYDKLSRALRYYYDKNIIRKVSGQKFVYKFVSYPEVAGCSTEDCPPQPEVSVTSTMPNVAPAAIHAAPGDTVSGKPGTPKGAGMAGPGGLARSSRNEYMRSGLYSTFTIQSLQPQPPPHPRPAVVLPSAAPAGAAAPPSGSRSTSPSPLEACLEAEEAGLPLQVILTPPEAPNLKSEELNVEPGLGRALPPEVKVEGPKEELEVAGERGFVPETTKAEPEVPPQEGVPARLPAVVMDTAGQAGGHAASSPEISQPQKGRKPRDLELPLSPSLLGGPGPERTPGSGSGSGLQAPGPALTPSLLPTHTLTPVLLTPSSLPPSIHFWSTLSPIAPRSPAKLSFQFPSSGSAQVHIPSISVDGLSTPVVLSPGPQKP
# Method in brief: as §1
# GABPA = target: T3, GABPA (Homo sapiens, UniProt Q06546 1-454); details: protein: recombinant; tags: N-terminal GST; dsDNA, one strand shown
# T3 sequence: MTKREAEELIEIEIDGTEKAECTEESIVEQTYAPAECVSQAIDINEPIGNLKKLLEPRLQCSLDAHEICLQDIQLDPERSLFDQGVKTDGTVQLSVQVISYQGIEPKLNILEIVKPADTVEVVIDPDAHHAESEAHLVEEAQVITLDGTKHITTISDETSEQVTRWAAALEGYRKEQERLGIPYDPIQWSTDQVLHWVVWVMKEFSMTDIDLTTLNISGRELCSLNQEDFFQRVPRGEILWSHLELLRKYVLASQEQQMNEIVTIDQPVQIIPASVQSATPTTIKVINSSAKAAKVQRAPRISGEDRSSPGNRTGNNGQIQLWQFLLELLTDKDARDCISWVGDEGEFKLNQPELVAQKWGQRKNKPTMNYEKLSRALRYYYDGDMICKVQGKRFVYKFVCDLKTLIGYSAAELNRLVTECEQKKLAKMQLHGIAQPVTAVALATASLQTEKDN
# Method in brief: as §1
# ERG = target: T4, ERG (Homo sapiens, UniProt P11308 1-479); details: protein: recombinant; tags: N-terminal GST; dsDNA, one strand shown
# T4 sequence: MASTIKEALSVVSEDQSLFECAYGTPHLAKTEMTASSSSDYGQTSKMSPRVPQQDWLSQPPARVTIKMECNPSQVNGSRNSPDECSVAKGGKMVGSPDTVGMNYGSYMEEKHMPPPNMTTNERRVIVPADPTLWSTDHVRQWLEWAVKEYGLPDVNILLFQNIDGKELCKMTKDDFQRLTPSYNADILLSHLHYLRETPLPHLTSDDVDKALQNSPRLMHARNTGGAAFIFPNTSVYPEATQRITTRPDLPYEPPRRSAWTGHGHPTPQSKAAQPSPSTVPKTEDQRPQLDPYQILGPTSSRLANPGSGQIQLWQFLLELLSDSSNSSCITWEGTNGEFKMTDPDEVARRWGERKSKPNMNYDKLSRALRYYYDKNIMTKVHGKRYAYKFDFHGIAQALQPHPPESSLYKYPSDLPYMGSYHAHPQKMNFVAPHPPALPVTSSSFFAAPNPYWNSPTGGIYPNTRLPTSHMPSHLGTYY
# Method in brief: as §1
# ELF1 = ELF1 (Homo sapiens, UniProt P32519 1-619); details: protein: recombinant; tags: N-terminal GST; dsDNA, one strand shown
# Method in brief: as §1
# EHF = target: T5, EHF (Homo sapiens, UniProt Q9NZC4 1-300); details: protein: recombinant; tags: N-terminal GST; dsDNA, one strand shown
# T5 sequence: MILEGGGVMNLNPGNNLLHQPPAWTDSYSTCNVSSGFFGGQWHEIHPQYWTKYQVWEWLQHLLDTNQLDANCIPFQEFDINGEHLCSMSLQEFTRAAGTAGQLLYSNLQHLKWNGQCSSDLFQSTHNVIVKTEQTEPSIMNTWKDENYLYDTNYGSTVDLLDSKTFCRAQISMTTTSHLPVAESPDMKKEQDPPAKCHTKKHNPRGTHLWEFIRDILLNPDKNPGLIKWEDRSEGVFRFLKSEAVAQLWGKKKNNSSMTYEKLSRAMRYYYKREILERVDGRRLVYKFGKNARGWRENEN
# Method in brief: as §1
# SPI1 = SPI1 (Homo sapiens, UniProt P17947 1-270); details: protein: recombinant; tags: N-terminal GST; dsDNA, one strand shown
# Method in brief: as §1
# SPIB = SPIB (Homo sapiens, UniProt Q01892 1-262); details: protein: recombinant; tags: N-terminal GST; dsDNA, one strand shown
# Method in brief: as §1
# ELK3 = target: T6, ELK3 (Homo sapiens, UniProt P41970 1-407); details: protein: recombinant; tags: N-terminal GST; dsDNA, one strand shown
# T6 sequence: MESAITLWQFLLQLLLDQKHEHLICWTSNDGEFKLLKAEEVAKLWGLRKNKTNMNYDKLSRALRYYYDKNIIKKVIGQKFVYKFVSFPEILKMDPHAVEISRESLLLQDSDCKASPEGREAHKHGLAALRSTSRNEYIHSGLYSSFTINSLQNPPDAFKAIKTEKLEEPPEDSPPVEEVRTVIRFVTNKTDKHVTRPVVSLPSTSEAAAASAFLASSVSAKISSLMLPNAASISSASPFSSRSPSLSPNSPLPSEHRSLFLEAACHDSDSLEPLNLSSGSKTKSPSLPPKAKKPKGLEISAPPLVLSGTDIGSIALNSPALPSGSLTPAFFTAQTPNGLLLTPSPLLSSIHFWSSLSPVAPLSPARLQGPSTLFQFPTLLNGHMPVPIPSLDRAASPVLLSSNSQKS
# Method in brief: as §1
# FEV = target: T7, FEV (Homo sapiens, UniProt Q99581 1-238); details: protein: recombinant; tags: N-terminal GST; dsDNA, one strand shown
# T7 sequence: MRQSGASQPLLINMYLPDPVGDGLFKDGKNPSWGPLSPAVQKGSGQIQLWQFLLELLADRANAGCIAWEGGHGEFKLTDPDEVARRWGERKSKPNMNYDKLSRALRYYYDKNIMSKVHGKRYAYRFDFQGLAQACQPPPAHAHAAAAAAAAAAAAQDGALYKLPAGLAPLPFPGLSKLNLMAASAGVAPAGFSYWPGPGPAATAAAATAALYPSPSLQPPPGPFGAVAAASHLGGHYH
# Method in brief: as §1
# ETV5 = ETV5 (Homo sapiens, UniProt P41161 1-510); details: protein: recombinant; tags: N-terminal GST; dsDNA, one strand shown
# Method in brief: as §1
# HSF1 = HSF1 (Homo sapiens, UniProt Q00613 1-529); details: protein: recombinant; tags: N-terminal GST; chain copies: 3; dsDNA, one strand shown
# Method in brief: as §1
# SPIC = target: T8, SPIC (Homo sapiens, UniProt Q8N5J4 1-248); details: protein: recombinant; tags: N-terminal GST; dsDNA, one strand shown
# T8 sequence: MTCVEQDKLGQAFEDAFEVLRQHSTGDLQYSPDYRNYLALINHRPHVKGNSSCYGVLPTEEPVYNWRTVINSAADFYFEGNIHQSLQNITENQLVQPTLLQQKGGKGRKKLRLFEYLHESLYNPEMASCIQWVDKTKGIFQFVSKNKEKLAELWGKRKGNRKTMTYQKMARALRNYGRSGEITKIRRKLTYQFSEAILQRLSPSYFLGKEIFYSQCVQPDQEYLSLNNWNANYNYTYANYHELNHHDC
# Method in brief: as §1
# ELF4 = ELF4 (Homo sapiens, UniProt Q99607 1-663); details: protein: recombinant; tags: N-terminal GST; dsDNA, one strand shown
# Method in brief: as §1
# ELK4 = target: T9, ELK4 (Homo sapiens, UniProt P28324-2 1-405); details: protein: recombinant; tags: N-terminal GST; dsDNA, one strand shown
# T9 sequence: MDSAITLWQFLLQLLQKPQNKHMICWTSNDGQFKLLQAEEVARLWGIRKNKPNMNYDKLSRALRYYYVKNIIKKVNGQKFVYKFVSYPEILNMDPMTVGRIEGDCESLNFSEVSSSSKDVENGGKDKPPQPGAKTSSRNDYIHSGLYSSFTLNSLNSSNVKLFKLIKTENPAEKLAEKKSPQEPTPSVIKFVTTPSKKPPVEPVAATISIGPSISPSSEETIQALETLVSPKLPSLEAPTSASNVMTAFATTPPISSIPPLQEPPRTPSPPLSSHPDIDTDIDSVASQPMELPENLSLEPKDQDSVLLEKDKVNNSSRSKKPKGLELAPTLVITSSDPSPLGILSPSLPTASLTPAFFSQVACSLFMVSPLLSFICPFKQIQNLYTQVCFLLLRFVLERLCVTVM
# Method in brief: as §1
# ETV2 = target: T10, ETV2 (Homo sapiens, UniProt O00321 1-342); details: protein: recombinant; tags: N-terminal GST; dsDNA, one strand shown
# T10 sequence: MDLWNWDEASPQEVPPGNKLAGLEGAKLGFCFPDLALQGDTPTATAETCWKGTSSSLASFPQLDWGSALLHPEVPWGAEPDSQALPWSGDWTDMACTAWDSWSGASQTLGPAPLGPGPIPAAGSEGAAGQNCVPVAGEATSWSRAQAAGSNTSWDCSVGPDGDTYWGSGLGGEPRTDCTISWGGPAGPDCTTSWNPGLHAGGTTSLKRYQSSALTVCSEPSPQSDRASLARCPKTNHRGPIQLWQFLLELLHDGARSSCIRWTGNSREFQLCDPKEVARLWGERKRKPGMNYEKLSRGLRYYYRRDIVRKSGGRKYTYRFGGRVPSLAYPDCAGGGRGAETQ
# Method in brief: as §1
# ELF3 = target: T11, ELF3 (Homo sapiens, UniProt P78545 1-371); details: protein: recombinant; tags: N-terminal GST; dsDNA, one strand shown
# T11 sequence: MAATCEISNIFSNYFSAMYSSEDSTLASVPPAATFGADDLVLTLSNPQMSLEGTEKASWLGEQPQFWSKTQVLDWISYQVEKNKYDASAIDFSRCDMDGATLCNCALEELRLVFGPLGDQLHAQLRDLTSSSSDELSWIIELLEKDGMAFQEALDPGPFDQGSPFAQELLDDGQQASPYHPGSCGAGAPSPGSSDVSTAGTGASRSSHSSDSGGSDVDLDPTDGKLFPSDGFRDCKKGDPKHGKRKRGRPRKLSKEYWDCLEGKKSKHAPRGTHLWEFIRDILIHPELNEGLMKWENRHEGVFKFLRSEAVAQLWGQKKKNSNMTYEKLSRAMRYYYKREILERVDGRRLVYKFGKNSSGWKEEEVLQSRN
# Method in brief: as §1
# CRX = CRX (Homo sapiens, UniProt O43186 1-299); details: protein: recombinant; tags: N-terminal GST; dsDNA, one strand shown
# Method in brief: as §1
# ETV1 = ETV1 (Homo sapiens, UniProt P50549 1-477); details: protein: recombinant; tags: N-terminal GST; dsDNA, one strand shown
# Method in brief: as §1
# Chain of ELF1 (P32519 whole entry): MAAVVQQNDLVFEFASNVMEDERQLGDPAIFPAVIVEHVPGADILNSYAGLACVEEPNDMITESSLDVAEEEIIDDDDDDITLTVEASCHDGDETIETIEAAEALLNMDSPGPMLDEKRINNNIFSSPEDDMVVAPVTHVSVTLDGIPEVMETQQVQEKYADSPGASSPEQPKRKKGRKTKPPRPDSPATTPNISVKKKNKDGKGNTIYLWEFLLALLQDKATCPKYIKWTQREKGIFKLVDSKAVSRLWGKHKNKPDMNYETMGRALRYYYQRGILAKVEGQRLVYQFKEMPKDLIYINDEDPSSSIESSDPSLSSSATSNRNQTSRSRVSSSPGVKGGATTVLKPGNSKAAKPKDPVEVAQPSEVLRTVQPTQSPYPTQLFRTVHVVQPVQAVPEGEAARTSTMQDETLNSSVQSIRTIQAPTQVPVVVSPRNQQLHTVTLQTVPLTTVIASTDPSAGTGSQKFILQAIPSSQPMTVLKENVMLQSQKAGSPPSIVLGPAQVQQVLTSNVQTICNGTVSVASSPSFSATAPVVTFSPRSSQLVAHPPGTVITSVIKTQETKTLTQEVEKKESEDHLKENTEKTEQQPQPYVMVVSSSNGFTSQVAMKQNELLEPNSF
# Chain of ETV1 (P50549 whole entry): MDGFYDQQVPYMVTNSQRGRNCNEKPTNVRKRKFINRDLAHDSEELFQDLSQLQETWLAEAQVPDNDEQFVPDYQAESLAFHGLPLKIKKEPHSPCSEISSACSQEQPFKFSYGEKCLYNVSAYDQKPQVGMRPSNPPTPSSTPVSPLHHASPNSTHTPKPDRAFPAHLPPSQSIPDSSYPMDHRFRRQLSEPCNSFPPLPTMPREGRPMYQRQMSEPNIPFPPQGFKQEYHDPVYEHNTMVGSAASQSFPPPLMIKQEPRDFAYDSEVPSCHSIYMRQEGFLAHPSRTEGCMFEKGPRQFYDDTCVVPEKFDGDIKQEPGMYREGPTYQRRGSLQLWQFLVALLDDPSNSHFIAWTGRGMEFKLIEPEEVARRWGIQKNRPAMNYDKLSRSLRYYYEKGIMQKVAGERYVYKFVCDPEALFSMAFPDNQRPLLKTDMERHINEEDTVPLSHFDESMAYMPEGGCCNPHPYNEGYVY
# Chain of HSF1 (Q00613 whole entry): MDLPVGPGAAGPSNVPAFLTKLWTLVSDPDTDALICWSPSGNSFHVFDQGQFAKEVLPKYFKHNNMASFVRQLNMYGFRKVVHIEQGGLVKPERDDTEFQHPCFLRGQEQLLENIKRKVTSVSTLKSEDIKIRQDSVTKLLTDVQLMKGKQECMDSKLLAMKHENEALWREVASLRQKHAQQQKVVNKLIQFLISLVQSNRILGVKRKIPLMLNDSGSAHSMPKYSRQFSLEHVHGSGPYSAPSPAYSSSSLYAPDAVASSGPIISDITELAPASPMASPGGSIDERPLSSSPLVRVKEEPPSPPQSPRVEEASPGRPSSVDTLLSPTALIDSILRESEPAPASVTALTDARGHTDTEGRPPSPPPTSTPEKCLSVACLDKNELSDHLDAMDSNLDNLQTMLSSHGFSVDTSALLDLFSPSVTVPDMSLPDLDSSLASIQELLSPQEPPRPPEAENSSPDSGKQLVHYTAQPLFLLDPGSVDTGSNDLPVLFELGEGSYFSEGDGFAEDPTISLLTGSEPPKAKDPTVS
# Chain of SPIB (Q01892 whole entry): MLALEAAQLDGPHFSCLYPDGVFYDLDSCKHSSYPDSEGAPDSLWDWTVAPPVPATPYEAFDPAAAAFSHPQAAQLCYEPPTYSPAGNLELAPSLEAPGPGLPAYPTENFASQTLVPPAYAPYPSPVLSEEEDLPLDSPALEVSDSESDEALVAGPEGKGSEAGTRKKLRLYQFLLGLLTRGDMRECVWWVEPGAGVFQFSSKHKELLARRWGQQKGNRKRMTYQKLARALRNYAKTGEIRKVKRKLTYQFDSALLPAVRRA
# Chain of ELF4 (Q99607 whole entry): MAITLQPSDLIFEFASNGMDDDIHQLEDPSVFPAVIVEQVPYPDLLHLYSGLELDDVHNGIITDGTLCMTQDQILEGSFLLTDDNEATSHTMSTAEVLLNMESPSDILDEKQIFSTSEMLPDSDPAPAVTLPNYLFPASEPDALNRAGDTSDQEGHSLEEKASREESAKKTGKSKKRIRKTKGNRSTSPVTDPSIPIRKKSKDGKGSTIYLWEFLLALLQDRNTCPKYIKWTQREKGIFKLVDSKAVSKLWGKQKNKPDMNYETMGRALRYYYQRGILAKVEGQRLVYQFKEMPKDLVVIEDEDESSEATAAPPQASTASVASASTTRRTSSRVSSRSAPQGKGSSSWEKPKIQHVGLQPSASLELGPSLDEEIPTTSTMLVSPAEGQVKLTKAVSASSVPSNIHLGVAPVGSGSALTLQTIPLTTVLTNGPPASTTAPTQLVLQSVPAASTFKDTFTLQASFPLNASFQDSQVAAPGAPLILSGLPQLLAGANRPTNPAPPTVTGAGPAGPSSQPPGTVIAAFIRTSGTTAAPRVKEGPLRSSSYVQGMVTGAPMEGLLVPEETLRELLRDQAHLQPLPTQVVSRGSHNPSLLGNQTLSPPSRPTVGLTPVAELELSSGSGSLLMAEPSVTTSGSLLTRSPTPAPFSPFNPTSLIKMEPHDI
# Chain of ETV5 (P41161 whole entry): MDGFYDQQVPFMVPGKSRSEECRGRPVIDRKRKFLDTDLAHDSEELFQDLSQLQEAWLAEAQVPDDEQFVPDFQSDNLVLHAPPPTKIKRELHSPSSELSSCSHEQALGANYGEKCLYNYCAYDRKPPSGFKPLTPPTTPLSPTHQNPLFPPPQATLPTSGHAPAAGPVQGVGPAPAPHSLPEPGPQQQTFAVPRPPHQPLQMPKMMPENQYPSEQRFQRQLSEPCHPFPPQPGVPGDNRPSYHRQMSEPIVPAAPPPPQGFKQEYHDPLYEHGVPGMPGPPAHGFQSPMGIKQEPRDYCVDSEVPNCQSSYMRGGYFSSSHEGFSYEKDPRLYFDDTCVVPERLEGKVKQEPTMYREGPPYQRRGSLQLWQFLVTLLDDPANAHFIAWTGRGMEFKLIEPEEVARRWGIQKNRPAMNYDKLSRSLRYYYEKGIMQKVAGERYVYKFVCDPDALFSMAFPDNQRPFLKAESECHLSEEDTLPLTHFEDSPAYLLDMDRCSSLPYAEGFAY
# Chain of CRX (O43186 whole entry): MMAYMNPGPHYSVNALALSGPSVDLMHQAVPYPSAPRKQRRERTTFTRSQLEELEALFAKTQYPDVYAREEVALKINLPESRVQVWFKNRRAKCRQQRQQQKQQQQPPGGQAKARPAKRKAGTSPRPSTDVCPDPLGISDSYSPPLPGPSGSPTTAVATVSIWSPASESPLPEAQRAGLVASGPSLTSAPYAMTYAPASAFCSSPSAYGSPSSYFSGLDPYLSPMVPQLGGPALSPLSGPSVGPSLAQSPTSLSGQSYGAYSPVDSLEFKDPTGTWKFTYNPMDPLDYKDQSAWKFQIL
sequence,measurement,setting,value
ATTTTG,binding signal,FLI1,"1.19 fold enrichment (6-mer frequency, TF over GST control)"
same,binding signal,ELK1,"1.25 fold enrichment (6-mer frequency, TF over GST control)"
same,binding signal,GABPA,"1.33 fold enrichment (6-mer frequency, TF over GST control)"
same,binding signal,ERG,"1.2 fold enrichment (6-mer frequency, TF over GST control)"
same,binding signal,ELF1,"1.28 fold enrichment (6-mer frequency, TF over GST control)"
same,binding signal,EHF,"1.3 fold enrichment (6-mer frequency, TF over GST control)"
same,binding signal,SPI1,"1.31 fold enrichment (6-mer frequency, TF over GST control)"
same,binding signal,SPIB,"1.28 fold enrichment (6-mer frequency, TF over GST control)"
same,binding signal,ELK3,"1.14 fold enrichment (6-mer frequency, TF over GST control)"
same,binding signal,FEV,"1.15 fold enrichment (6-mer frequency, TF over GST control)"
same,binding signal,ETV5,"1.28 fold enrichment (6-mer frequency, TF over GST control)"
same,binding signal,HSF1,"1.28 fold enrichment (6-mer frequency, TF over GST control)"
same,binding signal,SPIC,"1.09 fold enrichment (6-mer frequency, TF over GST control)"
same,binding signal,ELF4,"1.25 fold enrichment (6-mer frequency, TF over GST control)"
same,binding signal,ELK4,"1.31 fold enrichment (6-mer frequency, TF over GST control)"
same,binding signal,ETV2,"1.33 fold enrichment (6-mer frequency, TF over GST control)"
same,binding signal,ELF3,"1.31 fold enrichment (6-mer frequency, TF over GST control)"
same,binding signal,CRX,"1.32 fold enrichment (6-mer frequency, TF over GST control)"
same,binding signal,ETV1,"1.31 fold enrichment (6-mer frequency, TF over GST control)"
